# Results as given in article PMC12136788.
# In all, about 24,000 sequences were measured (“enrichment r”: median about 0.99, highest 2% from about 3.7 on). The sample holds the highest values, similar sequences and a random draw of the others, so the mix is not that of the screen.
# T1: UNK ZnF1-3 (human, UniProt Q9C0B0 31-174)
# T1 sequence: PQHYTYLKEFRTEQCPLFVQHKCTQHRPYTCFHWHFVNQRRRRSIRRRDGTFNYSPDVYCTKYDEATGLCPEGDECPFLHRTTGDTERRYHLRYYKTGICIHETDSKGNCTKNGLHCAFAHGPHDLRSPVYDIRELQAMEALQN
# B1: chr5:176910979:176910980:-_ENSG00000196923_ENST00000355841|hu_hu|FALSE|FALSE (ssRNA)
# RNA: GGGAGUUCUACAGUCCGACGAUCCCCAGCGUCGAUCUUGAAGUCACAGCCAUGGCAUUUCGUGCCAAACAUCUUCUCAUAGUCUCGCUCGCAAUAGGGCACGCCCUCCUCCAUGUAGAAGGCCCUGUUCCGGAUGGGCGUCUUCAACAGAGGAUUGAGCAUCA
# B2: 118753231_118753351_2268_3pUTR_ENSG00000125354_ENST00000354416|human|control|control (ssRNA)
# RNA: GGGAGUUCUACAGUCCGACGAUCUGAAAUACCUCACAAGAAGAAUUCGGUAAGGCUAUCAUUCAAGACUCUAGGCUGGUAAUAAUAUUCAGGUUUAUUCUCCCUUUUGCAUCUGUGGGAUACCCAGAGUUAGAGAGAGGGGAACAACAGAGGAUUGAGCAUCA
# B3: 16459948_16460068_3699_3pUTR_ENSMUSG00000024639_ENSMUST00000025541|mouse|control|control (ssRNA)
# RNA: GGGAGUUCUACAGUCCGACGAUCAUCCCUAGUCAGAAAUAAACUGACAAAUUUACAUUCUCCUCUCUUAAAAAAGUAAAUAAAAUAACAUUAUUCAAAAUGUGAAUUAGCUAUAAGACAUACAAUUACAUAGAUACAUAUCAACAACAGAGGAUUGAGCAUCA
# B4: chr17:64801638:64801639:+_ENSG00000154229_ENST00000413366|hu_hu|motif|central (ssRNA)
# RNA: GGGAGUUCUACAGUCCGACGAUCAUCAAAUACAUAUAUAUACACACACAUAUGUAGUAAGAGCCUAAUCUAUCACGUAAACGGGCCAUUCAUUUUUGAAAUUUUAUCUACAUUUAAAAAGUAAUCUAUCUGAUACAGUGCCCACAACAGAGGAUUGAGCAUCA
# B5: chr5:151611259:151611260:+_ENSMUSG00000034021_ENSMUST00000016569|mus_mus|FALSE|FALSE (ssRNA)
# RNA: GGGAGUUCUACAGUCCGACGAUCGCAUUUCUGAACAUAAUGUUCAAGAAGUAAUAUCUAUACACAAUAACAUUCUAGACUAUUAAAAGCCCAUUCAAAUUACAGAAUUUUAUUGAUACAGUAGAUUAAUAUAAACUGAAAAAACAACAGAGGAUUGAGCAUCA
# B6: 66017293_66045708_550_CDS_ENSMUSG00000056515_ENSMUST00000070673|mouse|control|control (ssRNA)
# RNA: GGGAGUUCUACAGUCCGACGAUCAGCGUCCUUCAGGGGCACCUCCCUAAUAUCAGAGAGGUCACACUUGUUCCCAGCAAUCGCCAUCACAAUGUUUUCUGGGCCGUGCUCCUUCAGCUCCUUGACCCAUUUUUUCAAGGUAUGCAACAGAGGAUUGAGCAUCA
# B7: chr6:41757443:41757444:+_ENSG00000214736_ENST00000398881|hu_mus|hu_hu_hu_mus_False|8_108 (ssRNA)
# RNA: GGGAGUUCUACAGUCCGACGAUCGAACUGUCUGCUGGCAACAUCUCAGCCGACACUGGGGGAUGGGGGGGCAGUGGGGGGGGGUUCAGGCAAGGAGAGGGAGUCAACUUCAGCUGCCACUCAGGUAGCUGCCAUCAGUCACAGCAACAGAGGAUUGAGCAUCA
# B8: chr6:43255143:43255144:+_ENSG00000146216_ENST00000259750|hu_hu|FALSE|FALSE (ssRNA)
# RNA: GGGAGUUCUACAGUCCGACGAUCCUCAGGCCCCCUUCUUCCUCCCAGCUCCAAACCAGGGUGUUGUUGGUCCUGGGGCAGAGGUGAGGCUGGGGGCCCUACAUUCACGGUUCGGUUGGUGGCAAGGAGCAGGCCCAGGGCCUGCAACAGAGGAUUGAGCAUCA
# B9: chr6:41757443:41757444:+_ENSG00000214736_ENST00000398881|hu_mus|hu_hu_hu_mus_False|18_108 (ssRNA)
# RNA: GGGAGUUCUACAGUCCGACGAUCGAACUGUCUGCUGGCAACAUCUCAGCCGACACUGGGGGAUGGGGGGGCAGUGGGGGGGGGUUCAGGCAAGGAGAGGGAGUCAACUUCAGCUGCUCAAACUUCAGGAUCUUGUGGUCACAGCAACAGAGGAUUGAGCAUCA
# B10: 8158834_8158954_592_CDS_ENSG00000178921_ENST00000314666|human|control|control (ssRNA)
# RNA: GGGAGUUCUACAGUCCGACGAUCAGGGCCAUUGAGGGGUUCCGGCAUGCUCUCAGGGGAGAAACUCUGGAUGGGAUGGGGGAAGUGCUGCUCUGUCAUCCGGUCGUGCAGGGUAGCCAGAGCAAUGGCUUCCACCUCAGCUGACAACAGAGGAUUGAGCAUCA
# B11: chr6:41757443:41757444:+_ENSG00000214736_ENST00000398881|hu_mus|hu_hu_hu_mus_False|58_108 (ssRNA)
# RNA: GGGAGUUCUACAGUCCGACGAUCGAACUGUCUGCUGGCAACAUCUCAGCCGACACUGGGGGAUGGGGGGGCAGUGGGAAACUAGGCAGGCAAGGAGAGGGAGUCAACUUCAGCUGCCACUCAGGUAGGAUCUUGUGGUCACAGCAACAGAGGAUUGAGCAUCA
# B12: chr2:27806210:27806211:+_ENSMUSG00000026837_ENSMUST00000028280|mus_hu|FALSE|FALSE (ssRNA)
# RNA: GGGAGUUCUACAGUCCGACGAUCUGUGGUUUCUUUGGCAGCUUCCACGGGCUUCUUGCUGGGGGUGGGCUCCUUCCCUAGGUCUUCGGGGUCUUCGUAGUAGGGGUAUUCGUAGUAAUAGGUCUCACCCUCGCCGUCUCCUUCCAACAGAGGAUUGAGCAUCA
# B13: 53358179_53360397_419_3pUTR_ENSMUSG00000033054_ENSMUST00000035850|mouse|control|control (ssRNA)
# RNA: GGGAGUUCUACAGUCCGACGAUCCAUCGCUGCCGCUUGAUUUCUGCAAUUCCAUUUCUCGUUCGAGCUCUCUGAUGGGCAGCAAACCCUGGAGAACUGUGCAUGCUCCUGAUCUGAGAGAGUGUGUGGUCUAGCUUCUUCCAUCAACAGAGGAUUGAGCAUCA
# B14: 25965218_25965338_4171_CDS_ENSG00000143970_ENST00000336112|human|control|control (ssRNA)
# RNA: GGGAGUUCUACAGUCCGACGAUCGCCUCUAUAGCUUGGCCCUAUCUGGGUGGGGCUUCCAUACAACUUCGGGGUUUGCAGGGGUGGAAGGAGUAGGGGCUGGUGGGUGGGGCUGUCUGCAGGCAGAGGAAGAACAGUAGAACUCAACAGAGGAUUGAGCAUCA
# B15: 31370942_31371062_1482_CDS_ENSMUSG00000006307_ENSMUST00000006470|mouse|control|control (ssRNA)
# RNA: GGGAGUUCUACAGUCCGACGAUCUCCUGUGGUGGUGCUAGGGUUUGGAGUGGGAGAAAGGGUGCCCUCUGGUCCUGACCGAGCAGCUUCCCUCUCUGCCCGCUGGCUAGGAGUCAGGGGAGGCCUGCCCCUCUUCCUAGAGCACAACAGAGGAUUGAGCAUCA
# Target: T1, UNK ZnF1-3
# Assay: nsRBNS (natural sequence RNA bind-n-seq); RBNS binding buffer (assumed for nsRBNS): 25 mM Tris pH 7.5, 150 mM KCl, 3 mM MgCl2, 0.01% Triton X-100, 500 ug/ml BSA, 20 U/ml SUPERase-In, 4 C; UNK is unkempt and MSI1 is Musashi-1; names of the RNAs are library labels; protein concentration not given here; high values mean tight binding
row,Binder,binding signal [enrichment R]
1,B1,0.849
2,B2,1.58
3,B3,1.33
4,B4,1.16
5,B5,11
6,B6,0.683
7,B7,5.65
8,B8,0.703
9,B9,4.19
10,B10,0.632
11,B11,1.42
12,B12,0.604
13,B13,0.827
14,B14,5.58
15,B15,0.887
